Measured values from PubChem BioAssay AID570 (The Scripps Research Institute Molecular Screening Center, 2006).
Out of some 65,000 compounds screened, about 45 (0.07%) were called active. Many of the other results were omitted from the sample, so actives are more common in it than they were. Values without a mark were called inactive.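 The calls were made as follows: active = inhibition above the mean of compound-free control plate wells plus 3 SD (cut at about 14% in these data); inactive = the rest.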

Molecular target: Collagenase 3 (Homo sapiens) (UniProt P45452)
Assay: human MMP13 inhibitors, primary screen, biochemical, FRET peptide cleavage (AID 570);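 also: 0% = DMSO wells and 100% = wells with reference MMP-13 inhibitor after basal subtraction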
Details: MMP-13 fTHP FRET cleavage, Mca fluorescence; at 4 µM; hits give high values

Compared with `Cn1c(=O)n(CCc2ccccc2)c(=O)c2c1nc1n2CCCN1c1ccccc1`, `O=C(Cn1cnc2c(cnn2-c2ccccc2)c1=O)NCc1ccccc1` is lower in inhibition: -0.2% for the first, -2% for the second.

First: CCC/C(O)=C1\C(=O)CC(C)(C)CC1=Nc1ccccc1OC
Second: C=CCC(NCCCO)c1cccc(OC)c1OC (centres undefined)
The inhibition of the first is higher: -1.2% for the first, -1.4% for the second.

Compared with `CSCCC(NC(N)=O)C(=O)N(C)CC(=O)Nc1ccc(C)cc1` (centres undefined), `CCOC(=O)CSc1nnc(CNc2ccc(F)cc2)o1` is higher in inhibition: -2.4% for the first, -2.2% for the second.

Going from `CCc1c(C)nc(N2CCN(Cc3ccccc3)CC2)[nH]c1=O` to `Cc1cccc2cc(CN(Cc3nnnn3Cc3ccccc3)C3CCCC3)c(=O)[nH]c12`, the inhibition falls from -7.8% to -8.4%.

First: COC(=O)c1c(-c2ccc(C)cc2)csc1N
Second: C=CCn1cnc2scc(-c3ccccc3)c2c1=O
The inhibition of the first is lower: -8.5% for the first, 0.5% for the second.

Going from `CCn1c(COc2ccccc2)nnc1SCC(=O)Nc1ccc2c(c1)OCCO2` to `C=CCn1c(COc2ccccc2C)nnc1SCC(=O)O`, the inhibition rises from 0.5% to 5.1%.

Compared with `C=CCNc1nnc(C)c2ccccc12`, `CCC(C)Sc1nnc(-c2c[nH]c3ccccc23)n1CCOC` (centres undefined) is higher in inhibition: 3.5% for the first, 6.4% for the second.

Going from `Cc1cc(NC(=O)CN2CCCCC2C)nc2c1c(=O)oc1ccccc12` (centres undefined) to `CCOC(=O)c1ccc(-n2c(C)nc3c(cnn3-c3ccccc3C)c2=O)cc1`, the inhibition rises from 0.1% to 7.5%.

Going from `COc1ccccc1N1CCN(C(=O)c2cn(-c3ccccc3)nc2-c2cccnc2)CC1` to `COc1ccccc1N(CC(=O)N1CCCCC1)S(=O)(=O)c1ccccc1`, the inhibition rises from -5.4% to 2.1%.

First: CCCN1CC=C2C(C#N)=C(N)C(C#N)(C#N)C(c3cc(OC)ccc3OC)C2C1 (centres undefined)
Second: CCOC(=O)CSc1nnc(CNC(=O)c2cccs2)n1-c1cc(OC)ccc1OC
The inhibition of the first is lower: -14.3% for the first, -0.5% for the second.

`CCCCNC(=O)c1c[nH]c2ccc(S(=O)(=O)Nc3ccc(OCC)cc3)cc2c1=O` and `CCCCN(C)C(=O)c1ccc2c(c1)N(CC)C(=O)c1ccccc1S2(=O)=O` are the same in inhibition: -4.5% for the first, -4.5% for the second.

First: Cc1cccc(N2CCN(S(=O)(=O)c3ccc4c(c3)c(=O)n(C)c(=O)n4C)CC2C)c1 (centres undefined)
Second: CN1CCN(c2cc(=O)n(-c3ccc(Cl)cc3)c(=O)[nH]2)CC1
The inhibition of the first is higher: 4.1% for the first, 0.4% for the second.

First: CCOC(=O)c1cc2occc2n1CC(=O)NC1CCC(C)CC1 (centres undefined)
Second: CC(C)N1C(=O)C2C(C(=O)NC3CCCCC3)C3C=CC2(O3)C1C(=O)NC1CCCC1 (centres undefined)
The inhibition of the first is higher: 4.9% for the first, -2.8% for the second.

Going from `COc1ccc(NS(=O)(=O)c2ccc(NC(=O)C(C)(C(F)(F)F)C(F)(F)F)cc2)nn1` to `CN(CCCC(=O)Nc1nccs1)S(=O)(=O)c1ccc(Cl)cc1`, the inhibition rises from -10.5% to 6%.

Going from `Cc1ccc(C(=O)CSc2nnc(Cn3nnc4ccccc43)n2C)cc1` to `CCOC(=O)CSc1nc2c(sc(=S)n2CCc2ccccc2)c(=O)n1Cc1ccco1`, the inhibition falls from 7.7% to 2.4%.

Going from `CCN1CCN(Cc2c(O)ccc3c(=O)c(-c4ccc(OC)c(OC)c4)c(C(F)(F)F)oc23)CC1` to `Cc1cc(C(F)(F)F)n2ncc(-c3ccccc3)c2n1`, the inhibition falls from 4.7% to 3.8%.

Compared with `O=c1nc2s/c(=C\c3ccco3)c(=O)n2nc1Cc1ccccc1`, `Cc1ccccc1NC(=O)NCc1ccco1` is higher in inhibition: 0.1% for the first, 2.4% for the second.

Going from `CCc1nnc(NC(=O)c2c(O)c3c([nH]c2=O)CCCC3)s1` to `O=C(NCCCN1CCN(c2ccccc2F)CC1)C1CCC(=O)N1C1CCCCC1` (centres undefined), the inhibition rises from -11% to 1.3%.

`CC(C)(C)n1nnnc1C(c1cccs1)N(Cc1cccnc1)CC1CCCO1` (centres undefined) and `FC(F)(F)c1cc(-c2cccs2)nc(NCc2ccco2)n1` are the same in inhibition: -3.9% for the first, -3.9% for the second.

With `CN(c1ccccc1)c1ccc(/C=c2\s/c(=C(/C#N)C(=O)C(C)(C)C)n(Cc3ccco3)c2=O)cc1` the inhibition was 15.4% (active).
